Out of some 52,000 compounds screened, about 1,700 (3.3%) were called active. Many of the other results were omitted from the sample, so actives are more common in it than they were. Unmarked numbers belong to inactive results. Cut-off read from the data, not from the text of the source: active = survival mostly below about 52% (no sharp cut-off); inactive = mostly above about 56%.

This test deals with Wild type. Description: growth inhibition of S. aureus wild type versus tarO mutant, primary screen, teichoic acid synthesis inhibitors, RN4220, OD600 (AID 463173). Conditions: S. aureus RN4220 wild type/DeltatarO growth, OD600, 18 h, active compounds read low, screened at 18.75 µg/mL (by protocol).
Consider `CC(=O)c1sc(NC(=O)c2c(-c3ccccc3)c(-c3ccccc3)nn(C)c2=O)nc1C`, for which the survival was 54%.

Turning to `O=C(CCc1ccccc1)Nc1nnc(CCN2CCCCC2)s1`, the survival was 97%.

Regarding `CCOc1ccc(CNC(=O)c2ccc3c(c2)nc2n3CCOC2)cc1OC`, the survival is 1% (active).

Turning to `CCOC(=O)c1cnc2cc(C(F)(F)F)ccc2c1N1CCN(c2ccc(F)cc2)CC1`, the survival is 58%. For `COc1ccc2c(Sc3ccccc3)c(C(=O)NCc3ccc(OC(C)C)cc3)[nH]c2c1`, the survival was 125%. Turning to `CN1C(=O)Cc2cc(S(=O)(=O)CCC(=O)N3CCN(c4cccc(Cl)c4)CC3)ccc21`, the survival is 83%. For the compound `COc1cc(OC)c(NC2(c3ccccc3)C(=O)c3ccccc3C2=O)cc1Cl`, the survival was 65%. `CCCOc1ccc(CN2C(=O)C(=O)c3cccc(C)c32)cc1`: the survival was 38%. As to `COc1ccc(S(=O)(=O)c2cc3cc(OC)ccc3oc2=O)cc1`, the survival is 76%. With `Fc1ccc(CNc2nc(-c3ccccc3)cc(C(F)(F)F)n2)cc1`, the survival was -3% (active). Take `COc1cccc(OCc2nnc(SCC(=O)O)o2)c1`: the survival is 98%. For the compound `COc1ccc(CCNC(=O)C(=O)NCC(c2cccs2)S(=O)(=O)c2ccc(F)cc2)cc1` (configuration not stated), the survival was 73%. For `COc1ccccc1C(=O)Nc1ccc2oc(-c3cccc(Cl)c3Cl)nc2c1`, the survival was 100%. Regarding `O=C(c1cc(-c2ccc(O)cc2)on1)N1CCN(c2ccccc2)CC1`, the survival is 51%. Consider `CC1CCCCN1CCCNC(=O)c1cc(Sc2cccc(Cl)c2)nc2ccccc12` (configuration not stated), for which the survival is 54%. For the compound `CCc1ccccc1Nc1ncnc2c1nc1n2CCCC1`, the survival is 71%. With `CN(C)c1cc(Nc2ccc(Cl)cc2)c2c3c(onc13)-c1ccccc1C2=O`, the survival was 96%. For the compound `Cc1nc2nc(NCc3cccc(Br)c3)[nH]n2c(=O)c1Cc1ccccc1`, the survival was 68%. Under `COc1cc(Cl)c(C)cc1NC(=O)CSCc1nc(-c2ccc(OC)c(OC)c2)no1` stands 73%. Under `C=CCN1C2=NCCCN2c2ccccc21` stands 113%; under `CCC(=O)N1CCc2cc(Br)cc(S(=O)(=O)N3CCC(C(=O)Nc4cccc(C)c4)CC3)c21`, 94%; under `CCC(C)NC(=O)c1cccc(NC(=O)c2nsc3ccccc23)c1` (configuration not stated), 76%. Regarding `COc1cccc(NC(=O)CCc2nnc3n(Cc4ccccc4Cl)c(=O)c4ccccc4n23)c1`, the survival was 84%. Under `Cc1ccc2oc(=O)n(CCCOc3ccc(Cl)cc3)c2c1` stands -9% (active); under `Cc1oc(-c2ccc(Cl)cc2)nc1CN1CCCC(C(=O)NCc2ccccc2)C1` (configuration not stated), 88%.

As for `Cc1ccc(-c2cnc(NCc3ccc(C(C)C)cc3)n2C)cc1`, the survival is -13% (active). The figure for `CCN1CCN(c2cc(C)c3cc(NC(=O)c4cccc(Cl)c4)ccc3n2)CC1` is 57%. `O=C(c1ccc2c(c1)N(Cc1ccc(Cl)cc1)C(=O)c1ccccc1S2(=O)=O)N1CCc2ccccc21`: the survival is 147%.

In the case of `CCOC(=O)c1cc(-c2ccccc2)n(-c2cccc(C(=O)Nc3ccc(OCC)cc3)c2)c1C`, the survival was 10% (active). Regarding `Cc1ccnc(NC(=O)c2c(C)oc3ncn(CC(C)C)c(=O)c23)c1`, the survival is 69%. Take `O=C(CCn1cnc2onc(-c3ccc(F)cc3)c2c1=O)N1CCN(c2ccc(F)cc2)CC1`: the survival was 98%. The figure for `O=C(Nc1ccc(F)cc1F)c1cccc2c1C(=O)N(C1CCCCC1)C2` is 94%. Under `CCCCNC(=O)C1CCN(S(=O)(=O)CCC)CC1` stands 83%; under `Cc1ccc(C(=O)/C=C/c2cn(CC(O)CN3CCc4ccccc43)c3ccccc23)cc1` (configuration not stated), 76%. Under `CCc1ccc(-c2nn(-c3ccc(OC)cc3)c3c2cnc2ccc(OC)cc23)cc1` stands 9% (active); under `O=C(c1ccc2c(c1)N(Cc1cccc(Cl)c1)C(=O)c1ccccc1S2(=O)=O)N1CCc2ccccc21`, -3% (active); under `CCn1ccc2cc(S(=O)(=O)N3CCC(C(=O)NCC(C)c4ccccc4)CC3)ccc21` (configuration not stated), 87%. On to `COc1ccc(CCNC(=O)Cn2nc(C)n3c(cc4occc43)c2=O)cc1OC`, for which the survival is 86%. For the compound `O=C(COCc1cc(-c2ccc(F)cc2)on1)Nc1cccc(Cl)c1Cl`, the survival is 64%. As to `CCOc1ccc(NC(=O)CN2CCN(CC(=O)Nc3ccccc3OCC)CC2)cc1`, the survival is 81%.

As to `CC1(C)N=C(SCc2ccc(Cl)cc2)c2ccccc2N1`, the survival is 143%. The figure for `O=C(NCc1ccc(F)cc1)c1cc2c(s1)-c1ccccc1SC2` is 50%; for `COC(=O)c1ccc(NS(=O)(=O)c2c(C)nc3sccn3c2=O)cc1` it is 85%. The figure for `Cc1cccc(-n2ncc3c(Nc4c(C)cc(C)cc4C)ncnc32)c1` is 83%; for `CC1CCN(C(=O)c2cc(-c3cccc(Cl)c3)on2)CC1` it is -15% (active).

As for `CN(C)N1C(=O)CC(N2CCCC2)C1=O` (configuration not stated), the survival was 101%.

Consider `CCN(C(=O)CCS(=O)(=O)c1ccc2c(c1)oc(=O)n2C)c1ccc(OC)cc1`, for which the survival is 70%. The figure for `COc1cc2c(cc1OC)C(COc1ccccc1OC)N(C(=O)c1ccccc1OC)CC2` (configuration not stated) is 73%; for `COc1ccc(CNCc2c(C(=O)O)c(C)n(Cc3ccc(Cl)cc3)c2C)c(OC)c1` it is 101%. As to `COc1cc2nc(SCC(=O)Nc3c(C)cc(C)cc3C)n3nc(CCn4c(C)nc5ccccc54)nc3c2cc1OC`, the survival is 91%. As to `CCn1cc(C(=O)O)c(=O)c2cc(F)c(N3CCN(C(=O)c4ccccc4F)CC3)cc21`, the survival was 54%. For the compound `Cc1ccc(CNC(=O)CCc2c(C)c3ccc(O)c(C)c3oc2=O)cc1`, the survival was 87%. Under `COc1ccc(CNC(=O)c2sc3nc4n(c(=O)c3c2C)CCCCC4)cc1` stands 86%; under `Cc1ccc2sc(N(Cc3cccnc3)C(=O)CCS(=O)(=O)c3ccccc3)nc2c1C`, 1% (active). The figure for `COc1cccc(N2CCN(C(=O)CCn3nc(C)c(S(=O)(=O)N4CCCC4)c3C)CC2)c1` is 76%. In the case of `COc1ccc(NC(=O)c2cc3c(C)nn(-c4ccccc4)c3s2)c(OC)c1`, the survival is 63%. On to `Cc1nc(SCc2ccccc2Cl)c(C#N)c(C)c1C`, for which the survival was -2% (active). Regarding `CC(C)Cc1ccc(S(=O)(=O)Nc2cc3c(cc2N2CCOCC2)n(C)c(=O)c(=O)n3C)cc1`, the survival was 63%. Turning to `Cc1ccc(C)c(Nc2nc3nonc3nc2Nc2cccc(C)c2C)c1`, the survival was 4% (active).

With `CCc1ccc(NC(=O)C(CC)n2c(=O)c(C(F)(F)F)nc3ccccc32)cc1` (configuration not stated), the survival is 81%.

For `CCOC(=O)c1ccn(-c2nc(-c3cccc(OC)c3)cc(C(F)(F)F)n2)n1`, the survival was 48%. Turning to `CCOC(=O)N1CCN(Cc2nc3cc(NC(=O)c4ccc(F)cc4)ccc3n2C(C)C)CC1`, the survival was 86%. As to `CCCCN(C)C(=O)CSc1nc2ccccc2nc1Cc1ccc(C)cc1`, the survival was 0% (active). As for `CCOc1ccc(CNC(=O)c2cnc3sc(N(CC)CC)nn3c2=O)cc1`, the survival was 75%. Under `CCC(C)Nc1sc(S(=O)(=O)CC)nc1S(=O)(=O)c1ccc(C)cc1` (configuration not stated) stands 78%; under `COc1cccc(-n2c(=O)c3c(C)c(C(=O)N(C)C)sc3n(Cc3ccc(F)cc3Cl)c2=O)c1`, 83%; under `CCOc1ccccc1C(=O)Nc1cc(-c2nc3cccnc3s2)ccc1C`, 67%. Take `CSc1ccc(-c2nc3ncccn3c2Nc2ccc(C)c(C)c2)cc1`: the survival is 60%. On to `COc1ccc(CCN(Cc2nc3ccccc3c(=O)[nH]2)C(=O)c2ccco2)cc1`, for which the survival is 81%. Turning to `COC(=O)c1ccc(Cn2nc(-c3ccc(C)cc3)ccc2=O)cc1`, the survival was 145%. The figure for `Clc1cccc(N2CCN(c3ncnc4c3nc3n4CCCCC3)CC2)c1` is 3% (active); for `Cc1cc(-n2c(C)nc3ccccc3c2=O)ccc1NC(=O)c1ccc([N+](=O)[O-])cc1` it is 82%; for `Cc1cccc(NC(=O)c2cc3c([nH]c2=O)CC(c2ccccc2)CC3=O)c1` (configuration not stated) it is -3% (active). Regarding `Cc1ccc(CCNC(=O)Cn2c(-c3cccs3)cc3ccccc32)cc1`, the survival was 119%. On to `CCc1ccc(NC(=O)CN2C(=O)c3ccccc3Sc3ccc(C(=O)N4CCCC4)cc32)cc1`, for which the survival was 82%. For the compound `Cc1cc(=O)n2nc(N(C)CC(=O)NCc3ccc(Cl)cc3)sc2n1`, the survival was 85%.

Regarding `O=C(C1CCN(c2ncnc3c2nc2n3CCCCC2)CC1)N1CCN(c2ccc(Cl)cc2)CC1`, the survival was 55%. Take `COc1ccc(CNC(=O)c2cc3c(s2)-c2ccccc2OC3)cc1`: the survival is 92%.

Regarding `Cc1cc(C)cc(NC(=O)N2CCC(CN3CCc4ccccc4C3)CC2)c1`, the survival is 81%.

On to `COc1ccc(OCCn2cc(C(=O)C3CCCCC3)c3ccccc32)cc1`, for which the survival is 31%.

On to `C1CCC2(C1)OCC1(CO2)COC2(CCCC2)OC1`, for which the survival was 111%. As for `CCOC(=O)c1cccc(NC(c2nnc(-c3ccccc3)o2)c2ccccc2F)c1` (configuration not stated), the survival was 87%. Regarding `COc1cc2c(cc1NC(=O)C(C)Oc1ccccc1)oc1ccccc12` (configuration not stated), the survival is 1% (active). Regarding `CC(=O)c1ccc(S(=O)(=O)Nc2ccc(-c3cn4c(C)csc4n3)cc2)cc1`, the survival was -6% (active). As for `O=C(CC(c1cccs1)N1Cc2ccccc2C1=O)Nc1ccccc1F` (configuration not stated), the survival was 73%. For `CCOC(=O)c1sc2cccc(F)c2c1S(=O)(=O)Nc1ccccc1F`, the survival was 124%. Under `COc1ccc(NC(=O)Cn2c(=O)n(CCCCCC(=O)NCc3ccc4c(c3)OCO4)c(=O)c3sccc32)cc1Cl` stands 89%; under `Cc1ccc(NC(=O)CN2C(=O)C(c3ccccc3)=NC23CCCCC3)cc1C`, 89%; under `O=C(Cn1cnc2nc3c(cc2c1=O)CCCC3)Nc1ccc(F)cc1Cl`, 72%. For the compound `O=C(NCCc1ccccc1)c1ccc2c(c1)N(Cc1ccc(F)cc1Cl)C(=O)CS2`, the survival was 67%.

Take `Cc1ccc2nc(-c3ccccn3)c(Nc3ccccc3C)n2c1`: the survival was 18% (active). `CCn1c(CN2CCOCC2)nc2cc(NC(=O)c3ccc([N+](=O)[O-])cc3)ccc21`: the survival was 90%.

For the origin of these results see PubChem BioAssay AID463173 (ICCB-Longwood Screening Facility, Harvard Medical School, 2010).
